The values that follow come from PubChem BioAssay AID651899 (Broad Institute, 2012).

Molecules are shown by their SMILES. Entries with a potency or affinity are not part of this list. Active and inactive are the calls of the source. The rule behind the calls is not given here.

This assay is described as follows: HEK293 cell viability loss – plate reader, cherry-pick, cytotoxicity control, dose response (AID 651899).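 Note: cells exposed to compound for 48 hours.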

Turning to `COCCN1C(=O)c2ccc(C(=O)Nc3cccnc3)cc2C1=O`, the molecule was called inactive. In the case of `CC1=CC2=NC(=O)/C(=C\c3cc(C)n(-c4ccccc4F)c3C)C(=N)N2O1`, the outcome was inactive.

For the molecule `CN1CCCC1CCOC(C)(c1ccccc1)c1ccc(Cl)cc1` (centres undefined), the call was inactive. The result for `CC(=O)c1ccc(N2CCN(C(=O)Cc3ccccc3)CC2)c(F)c1` reads “inactive”; that for `O=C(Nc1cccc(F)c1)C1CCCN(c2cnccn2)C1` (centres undefined), “inactive”; that for `C/C=C/c1ccc2c(c1)O[C@@H](CN(C)C(=O)c1ccc3c(c1)OCO3)[C@@H](C)CN([C@@H](C)CO)S2(=O)=O`, “inactive”. Regarding `O=C(NCc1ccco1)c1ccc(-c2ccc3nccn3c2)cc1`, the outcome was inactive.

Consider `O=C(Nc1cccnc1)c1ccc(Oc2ccccc2)cc1`, for which the molecule was classed as inactive. The result for `COc1ccc(CCN(C)c2ccc(C(N)=O)cc2[N+](=O)[O-])cc1OC` reads “inactive”; that for `CC(Oc1ccc2c(-c3ccccc3)cc(=O)oc2c1)C(=O)NCc1ccccn1` (centres undefined), “inactive”; that for `CC(=O)c1ccc(N2CCN(C(=O)c3ccc4nc[nH]c4c3)CC2)cc1`, “inactive”.

In the case of `COCC(=O)N1CC[C@@H]2[C@@H](CO)N(C)c3ccc(-c4ccc(F)cc4)cc3[C@@H]21`, the result was inactive.

With `COc1ccccc1-c1cc(C(F)(F)F)nc(S(=O)(=O)CCCC(=O)O)n1`, the result was inactive. Turning to `Cn1ncc2cc3c(Nc4ccc(Cl)cc4)cccc3nc21`, the molecule was classed as inactive. The result for `COc1ccc(CCNC(=O)c2cnc3n(c2=O)CCS3)cc1OC` reads “inactive”; that for `Cc1ccc(NCc2nnc(SCC(=O)N3CCc4ccccc43)n2C)cc1`, “inactive”.

Turning to `Cc1cc(C)n(-c2ccc(C(=O)Nc3ccc4c(c3)OCO4)cc2)n1`, the outcome was inactive. The result for `COc1ccc([N+](=O)[O-])cc1C(=O)NC1CCN(Cc2ccccc2)CC1` reads “inactive”. The result for `COc1ccc(F)cc1C(=O)C1CCCN(C(=O)c2ccc(C(C)=O)s2)C1` (centres undefined) reads “inactive”; that for `CN1c2ccc(-c3cccc(F)c3)cc2[C@@H]2[C@@H](CCN2C(=O)c2ccncc2)[C@H]1CO`, “inactive”; that for `CCOC(=O)C1(CCc2ccccc2)CCN(C(=O)CN2CCOC2=O)CC1`, “inactive”. The result for `C=CCn1c(SCc2c(C(=O)OC)sc(N)c2C(=O)OC)nnc1-c1ccc(Cl)cc1` reads “inactive”; that for `COC(=O)c1c(C(=O)OC)c(-c2ccc(F)cc2)n2c1CS(=O)C2` (centres undefined), “inactive”; that for `COc1cc2c(cc1NC(=O)c1cccnc1)CCCC2`, “inactive”. Regarding `CN1c2ccc(-c3cccc(F)c3)cc2[C@H]2[C@H](CCN2C(=O)c2ccncc2)[C@@H]1CO`, the outcome was inactive. The result for `C[C@@H]1CN([C@@H](C)CO)C(=O)c2cc(C#Cc3cccnc3)cnc2O[C@H]1CN(C)S(C)(=O)=O` reads “inactive”.

Turning to `O=C(Nc1ccc2c(c1)[C@H]1C[C@@H](CC(=O)N3CCc4ccccc4C3)O[C@H](CO)[C@H]1O2)c1cccnc1`, the molecule was classed as inactive.

In the case of `O=C(C[C@@H]1C[C@@H]2c3cc(NC(=O)c4cccnc4)ccc3O[C@@H]2[C@@H](CO)O1)NCc1cccc(F)c1`, the molecule was classed as inactive.

For `C=C(C)n1c(=O)n(Cc2ccccc2C)c2ccccc21`, the result was inactive. The result for `C=CCn1c(COc2ccccc2F)nnc1SCCN1C(=O)c2ccccc2C1=O` reads “inactive”; that for `COc1cc2cnc(-c3cccnc3)cc2cc1OC`, “inactive”; that for `C/C=C/c1ccc2c(c1)O[C@@H](CN(C)C(=O)Cc1cccnc1)[C@H](C)CN([C@H](C)CO)S2(=O)=O`, “inactive”.

With `CC(=O)c1ccc(N2CCN(S(=O)(=O)c3c(C(=O)N4CCCC4)c(C)n(C)c3C)CC2)cc1`, the molecule was called inactive. The result for `O=C(Nc1ncc2c(n1)CC(c1ccco1)CC2=O)c1ccccc1` (centres undefined) reads “inactive”.
